The values below come from PubChem BioAssay (NCI).

About 83,000 compounds went through this panel and 20% of them were active in at least one assay; those are over-represented in the sample as a whole.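 96-well plates, one dose, 48 hours. Percent growth reported; active if below 10.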 Values without a mark were called inactive. Activity calls are given as the source filed them.

Test systems include SR leukemia; RPMI-8226 leukemia; OVCAR-5 ovarian; OVCAR-4 ovarian; SK-OV-3 ovarian; IGROV1 ovarian; OVCAR-3 ovarian; HS 578T breast; NCI/ADR-RES ovarian; T-47D breast; BT-549 breast; MDA-MB-435 melanoma; SW-620 colon; MCF7 breast; HCT-116 colon; HCC-2998 colon; KM12 colon; OVCAR-8 ovarian.
Experiment in all cases: NCI-60 one-dose screen, 48 h (100 = growth as untreated, 0 = no growth, -100 = all killed)
Details in all cases: 10 µM unless noted

In the case of `COc1cc2c(-c3cc4c(cc3CNCCc3ccc5c(c3)OCO5)OCO4)cccc2c(OC)c1O`, the growth in the assay with SR leukemia is 27.8%; with RPMI-8226 leukemia it was 63.8%; in the assay with OVCAR-5 ovarian, 90.9%; in the assay on OVCAR-4 ovarian, 88.4%; with SK-OV-3 ovarian it was 99.6%; in the assay with IGROV1 ovarian it was 61.6%. The growth in the assay on OVCAR-3 ovarian is 86.1%; with HS 578T breast, 86.8%; in the assay with NCI/ADR-RES ovarian, 74.5%; in the assay with T-47D breast, 67.3%; in the assay on BT-549 breast, 91.3%; in the assay on MDA-MB-435 melanoma, 96.9%. Besides, the growth was 85.4% with SW-620 colon; 76.8% with MCF7 breast; 60.7% with HCT-116 colon; 42.7% in the assay on HCC-2998 colon; 96.5% in the assay on KM12 colon.

On to `CC(=O)Nc1ccc(-c2ccc3c(c2)NC(=O)/C3=C\c2ccc[nH]2)cc1`, for which the growth in the assay with SR leukemia is 36.5%; in the assay with RPMI-8226 leukemia, 94.4%; in the assay on OVCAR-5 ovarian, 73%; in the assay with OVCAR-4 ovarian it was 102%; in the assay with SK-OV-3 ovarian, 121%; in the assay with IGROV1 ovarian, 96.6%. Besides, the growth was 104% in the assay on OVCAR-3 ovarian; 110% with HS 578T breast; 96.7% in the assay with NCI/ADR-RES ovarian; 37.5% in the assay on T-47D breast; 83.5% in the assay on BT-549 breast; 90.6% in the assay with MDA-MB-435 melanoma. Further, the growth with SW-620 colon was 96.4%; in the assay on MCF7 breast it was 9.83% (active); with HCT-116 colon it was 104%; with HCC-2998 colon, 104%; in the assay with KM12 colon, 45.4%.

For `COc1cc(-c2n/c(=C\c3c(O)[nH]c4ccc(Cl)cc34)cc3c2=Nc2ccccc2-3)ccc1F`, the growth is 7.25% (active) in the assay with SR leukemia; -50.7% (active) in the assay with OVCAR-8 ovarian; 74% in the assay with OVCAR-5 ovarian; -56.9% (active) in the assay with OVCAR-4 ovarian; -14.7% (active) in the assay on SK-OV-3 ovarian; -18% (active) in the assay with IGROV1 ovarian. The growth with OVCAR-3 ovarian was -14.6% (active); in the assay on HS 578T breast, 14.8%; with NCI/ADR-RES ovarian, 47%; in the assay with T-47D breast, 56%; in the assay with BT-549 breast, 85.9%; in the assay on MDA-MB-435 melanoma, 21.3%. Further, the growth with SW-620 colon is -1.7% (active); in the assay on MCF7 breast, -54.2% (active); in the assay with HCT-116 colon, -45.8% (active); in the assay with HCC-2998 colon it was 71.6%; in the assay on KM12 colon, 4.87% (active).

Take `CCc1ccc(-c2cn3ccnc3c(-c3ccc4ncn(Cc5ccccc5)c4c3)n2)cc1`: the growth was 50.1% in the assay on SR leukemia; 44.6% in the assay with RPMI-8226 leukemia; 85.1% with OVCAR-5 ovarian; 64.9% in the assay on OVCAR-4 ovarian; 99.4% in the assay with SK-OV-3 ovarian; 75% with IGROV1 ovarian. Further, the growth in the assay on OVCAR-3 ovarian was 68.8%; in the assay with HS 578T breast it was 78.2%; in the assay with NCI/ADR-RES ovarian, 58.8%; in the assay on T-47D breast, 5.18% (active); with BT-549 breast, 84.1%; with MDA-MB-435 melanoma, 49.1%. Moreover, the growth in the assay on SW-620 colon was 81.2%; with MCF7 breast, 42%; in the assay on HCT-116 colon, 38.8%; with HCC-2998 colon it was 74.8%; in the assay on KM12 colon, 54.3%.

Regarding `CCCCNC(=O)Oc1ccc(/C(=C(\C)c2ccccc2)c2ccc(OCCN3CCCCC3)cc2)cc1`, the growth was 0.363% (active) in the assay with SR leukemia; 42.7% in the assay on RPMI-8226 leukemia; 89.5% in the assay with OVCAR-5 ovarian; 75.4% in the assay with OVCAR-4 ovarian; 71.6% with SK-OV-3 ovarian; 76.9% in the assay with IGROV1 ovarian. Moreover, the growth in the assay with OVCAR-3 ovarian is 64.7%; in the assay with HS 578T breast it was 56.9%; in the assay on NCI/ADR-RES ovarian it was 63.1%; in the assay on T-47D breast, 31.6%; with BT-549 breast, 62%; in the assay on MDA-MB-435 melanoma it was 67.8%. In addition, the growth with SW-620 colon was 60.8%; in the assay on MCF7 breast, 22.5%; in the assay with HCT-116 colon, 42.8%; in the assay with HCC-2998 colon it was 79%; in the assay with KM12 colon it was 52.1%.

For `CC(=O)c1ccc(NS(=O)(=O)c2cccc(C(=O)Nc3ccc(Br)cc3)c2)cc1`, the growth was 87.8% [25 µM] in the assay with SR leukemia; 22% [25 µM] with RPMI-8226 leukemia; 89.2% [25 µM] with OVCAR-5 ovarian; 63.6% [25 µM] in the assay with OVCAR-4 ovarian; 66.5% [25 µM] with SK-OV-3 ovarian; 73.7% [25 µM] in the assay on IGROV1 ovarian. In addition, the growth with OVCAR-3 ovarian is 70.9% [25 µM]; in the assay with HS 578T breast it was 79.7% [25 µM]; with NCI/ADR-RES ovarian it was 48% [25 µM]; in the assay with T-47D breast it was 30.6% [25 µM]; in the assay on BT-549 breast, 48.3% [25 µM]; in the assay on MDA-MB-435 melanoma, 53.4% [25 µM]. In addition, the growth in the assay with SW-620 colon is 75.6% [25 µM]; with MCF7 breast, 60.8% [25 µM]; in the assay on HCT-116 colon, 48.4% [25 µM]; in the assay with HCC-2998 colon, 79.8% [25 µM]; in the assay with KM12 colon, 58.2% [25 µM].

For the compound `CCOC(=O)/C(C#N)=C1/NNC(=Nc2cccnc2)S1`, the growth was 118% in the assay on SR leukemia; 107% in the assay on RPMI-8226 leukemia; 102% in the assay on OVCAR-5 ovarian; 100% with OVCAR-4 ovarian; 85.7% with SK-OV-3 ovarian; 111% in the assay on IGROV1 ovarian. Moreover, the growth is 101% with OVCAR-3 ovarian; 96.7% in the assay on HS 578T breast; 105% in the assay on NCI/ADR-RES ovarian; 88.7% in the assay with T-47D breast; 103% in the assay on BT-549 breast; 99.2% in the assay on MDA-MB-435 melanoma. In addition, the growth in the assay on SW-620 colon is 94.9%; with MCF7 breast, 106%; with HCT-116 colon, 91.9%; with HCC-2998 colon it was 113%; with KM12 colon, 102%.

Regarding `NS(=O)(=O)c1ccc(CCN2C(=O)C3C(C2=O)C2(Cl)C(Cl)=C(Cl)C3(Cl)C2(Cl)Cl)cc1` (stereo unspecified), the growth in the assay with SR leukemia is 98.1%; in the assay with RPMI-8226 leukemia, 53%; in the assay with OVCAR-5 ovarian, 98.2%; with OVCAR-4 ovarian it was 96.2%; in the assay with SK-OV-3 ovarian, 115%; in the assay with IGROV1 ovarian it was 97.3%. Besides, the growth in the assay on OVCAR-3 ovarian was 108%; in the assay on HS 578T breast it was 96.8%; with NCI/ADR-RES ovarian it was 98.7%; in the assay with T-47D breast it was 94.4%; in the assay on BT-549 breast, 94.8%; with MDA-MB-435 melanoma, 108%. For the same compound, the growth in the assay with SW-620 colon was 105%; in the assay on MCF7 breast, 92.5%; in the assay on HCT-116 colon it was 94%; in the assay with HCC-2998 colon, 93.8%; in the assay with KM12 colon, 105%.
